Screens deposited in PubChem by Johns Hopkins Ion Channel Center.
Sampled rows, rich in hits. Any-hit rate of the full collection: about 1.6%.
KCNQ2 enhance: enhances the rat KCNQ2 potassium channel; O88943; CHO-K1 KCNQ2, FluxOR thallium flux fluorescence; active compounds read high; B-score at 10 µM; hit rate 0.54% among 310,000; AID 2239;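 active = fluorescence ratio B-score at least 3 SD of library B-scores, with initial fluorescence B-score within 3 of them, cut at about 5.3 in these data; same plate scores as AID 2156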;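 note: B-score of peak minus minimum over baseline fluorescence ratio after K+ and Tl+ stimulus; positive B-score means potentiation of KCNQ2 with more thallium influx and brighter signal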
KCNQ2 inh: KCNQ2 (rat) channel inhibition; O88943; CHO-K1 KCNQ2, FluxOR thallium flux, 20 min; active compounds read low; B-score at 10 µM; hit rate 1.1% among 310,000; AID 2156;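 active = fluorescence ratio B-score at most minus 3 library SDs, with starting brightness B-score within 2 library SDs, cut at about -5.5 in these data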
Kir21 conf inh: confirmation of mouse Kir2.1 potassium channel inhibitors. hit rate 41% among 2,300. shares compounds with KCNQ2 enhance. Kir2.1-expressing cells, FluxOR thallium flux fluorescence; active compounds read low. Tl flux remaining, % of negative control (active compounds read low), % at 10 µM;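 active = Primary-screen hit whose thallium flux fell at least 3 control SD below untreated wells in both duplicates, with normal baseline fluorescence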
Target sequence (P35561 whole entry, looked up): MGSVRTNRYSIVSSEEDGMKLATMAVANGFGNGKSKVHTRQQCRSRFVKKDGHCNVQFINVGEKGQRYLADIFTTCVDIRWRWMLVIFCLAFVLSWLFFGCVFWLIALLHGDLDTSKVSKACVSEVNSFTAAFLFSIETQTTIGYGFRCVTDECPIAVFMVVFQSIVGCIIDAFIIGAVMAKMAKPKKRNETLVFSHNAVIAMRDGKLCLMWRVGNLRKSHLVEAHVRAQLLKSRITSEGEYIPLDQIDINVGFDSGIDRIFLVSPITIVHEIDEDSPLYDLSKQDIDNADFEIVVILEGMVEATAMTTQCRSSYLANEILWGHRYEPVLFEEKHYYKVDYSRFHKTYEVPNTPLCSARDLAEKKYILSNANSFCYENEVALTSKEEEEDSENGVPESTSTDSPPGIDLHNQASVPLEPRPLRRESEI
HEK293 ctr: parental HEK293 activity in Kir2.1 inhibitor counter-screen. shares compounds with KCNQ2 enhance. parental HEK293 cells, FluxOR thallium flux fluorescence; 0% = unstimulated blank wells. FluxOR signal as % of negative control (100 = no effect), % at 10 µM. hit rate 19% among 2,300. AID 2105;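 active = dye signal at least 3 control SD above or below untreated wells in both duplicates, raw fluorescence within 3, either direction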;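 note: percent is based on the flux ratio of peak minus minimum fluorescence over baseline F0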
CHO-K1 ctr: alters thallium flux in parental CHO-K1 cells, KCNQ2 counter-screen; hit rate 43% among 1,200; shares compounds with KCNQ2 enhance; activity increase over 3SD of controls, % at 10 µM; AID 2282; FluxOR thallium flux fluorescence; zero = vehicle mean+3SD, 100% = vehicle-minus-blank window;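 active = signal rise of at least 3 SD above the untreated control mean, in both duplicate wells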;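 note: counter screen of KCNQ2 potentiator hits so any rise reflects channel-independent effects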
KCNQ1 pot spec: human KCNQ1 counter-target activity of KCNQ2 potentiators | shares compounds with KCNQ2 enhance | CHO KCNQ1 stable, FluxOR thallium flux fluorescence; beyond 3SD, as % of vehicle-control signal | activation over 3SD threshold, % at 10 µM | hit rate 28% among 1,200;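 active = fluorescence ratio rise of at least 3 SD of vehicle wells above their mean, in both replicate wells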
KCNQ2 pot confirm: rat KCNQ2 channel potentiator confirmation; shares compounds with KCNQ2 enhance; AID 2287; hit rate 68% among 1,200; potentiation, less the hit threshold, % at 10 µM; CHO-KCNQ2 cells, FluxOR thallium flux fluorescence;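 active = fluorescence ratio rising 3 SD or more over the vehicle control mean in both replicates, plus primary screen hit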;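 note: peak minus minimum thallium fluorescence divided by baseline after K/Tl stimulus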
Kir2-1 sel: selectivity of KCNQ2 potentiators: effect on mouse Kir2.1; shares compounds with KCNQ2 enhance; HEK293 Kir2.1, FluxOR thallium flux fluorescence; activity over 3SD threshold, % at 10 µM; hit rate 2% among 1,200;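 active = fluorescence ratio rise of at least 3 SD above the vehicle-control mean, seen in both replicates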
KCNQ2 W236L pot: potentiates the retigabine-insensitive rat KCNQ2 W236L mutant channel; shares compounds with KCNQ2 enhance; CHO KCNQ2-W236L, automated patch clamp current; current increase over 3SD of negative controls (%), active compounds read high, % at 25 µM; hit rate 10% among 940;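 active = current increase at least 3 SD of the untreated controls above them in both duplicate recordings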
Each line names hits and unclear results; the compound was inactive in the other large screens (follow-up assays come after a bar, where shown).

C=CCn1c(Cc2cccs2)nnc1SC/C=C/c1ccccc1	none (no result: KCNQ2 enhance) | Kir21 conf inh 31% | HEK293 ctr inactive
Cc1c(C(=O)N/N=C/c2cccnc2)nnn1-c1nonc1N	none
CC(=O)c1ccc(S(=O)(=O)N2CCN(C(=O)CSc3ccc(C)c(C)c3)CC2)cc1	none (no result: KCNQ2 enhance)
CCOc1ccccc1NC(=O)CN1CCN(Cc2ccccc2)CC1	none
CCn1nnc2cc(C(=O)O)ccc21	none
COCCCNCCCOc1ccc(Cl)cc1Br	none (no result: KCNQ2 enhance)
CCn1c(C)nc2cc(C(=O)NNC(=S)Nc3ccc(OC)cc3)ccc21	none (no result: KCNQ2 enhance)
COc1ccc(CNC/C=C/c2ccccc2)cc1	none | Kir21 conf inh 18% | HEK293 ctr inactive
N/C(=N\OC(=O)c1ccccc1Cl)c1ccccc1	none (no result: KCNQ2 enhance)
CCn1cc(C(=O)NCCCOC(C)C)c(=O)c2cc(S(=O)(=O)N3CCOCC3)ccc21	none
CCOc1ccc(CNC(=O)CCC(=O)n2ncc3ccc(Cl)cc32)cc1	none
O=S(=O)(c1cc(F)ccc1F)N1CCC2(CC1)OCCN2S(=O)(=O)c1cccs1	none
CCCCc1ccc(NC(=O)C2CCCC2)cc1	KCNQ2 enhance 7 | Kir21 conf inh inactive | HEK293 ctr inactive | CHO-K1 ctr 109 | KCNQ1 pot spec inactive | KCNQ2 pot confirm inactive | Kir2-1 sel inactive | KCNQ2 W236L pot inactive
OCCN1CCN(CC(O)COc2ccc(Cl)cc2)CC1 (stereo unspecified)	none
OC(CNCCc1ccc(Cl)cc1)COc1cc(Cl)ccc1Cl (stereo unspecified)	none (no result: KCNQ2 enhance) | Kir21 conf inh 24% | HEK293 ctr 122%
Cc1ccc(NC(=O)c2cc(S(=O)(=O)N(C)C)ccc2N2CCCC2)cc1F	none (no result: KCNQ2 enhance)
Cc1sc(-n2c(C)ccc2C)c(C#N)c1C	none (no result: KCNQ2 enhance)
CCCn1c(=O)c(C#N)cn(C2CC2)c1=O	none (no result: KCNQ2 enhance)
CCOc1cc(CNCCO)cc(Br)c1OCc1ccccc1Cl	KCNQ2 inh -7.4 | Kir21 conf inh inactive | HEK293 ctr inactive
CCN1CCN(S(=O)(=O)c2ccc(Cl)c(C(=O)Nc3ccccc3N3CCCC3)c2)CC1	none (no result: KCNQ2 enhance)
ON/C=N/C(=S)Nc1ncc(C(F)(F)F)cc1Cl	KCNQ2 enhance 11 | Kir21 conf inh inactive | HEK293 ctr 140% | CHO-K1 ctr inactive | KCNQ1 pot spec inactive | KCNQ2 pot confirm 41 | Kir2-1 sel inactive | KCNQ2 W236L pot inactive
O=C1c2ccc3c4c(ccc(c24)C(=O)N1c1ccc(O)cc1)C(=O)N(c1ccc(O)cc1)C3=O	KCNQ2 enhance 11 | Kir21 conf inh inactive | HEK293 ctr inactive | CHO-K1 ctr 2.5 | KCNQ1 pot spec 45 | KCNQ2 pot confirm inactive | Kir2-1 sel inactive
COC(=O)c1cccc(NC(=S)Nc2ccc(Cl)c(Cl)c2)c1	KCNQ2 enhance 5.4 | Kir21 conf inh inactive | HEK293 ctr inactive | CHO-K1 ctr inactive | KCNQ1 pot spec 1.4 | KCNQ2 pot confirm inactive | Kir2-1 sel inactive | KCNQ2 W236L pot inactive
Cc1ccccc1OCCC(=O)OCC(=O)Nc1c(C)nn(-c2ccccc2)c1C	none
CC(NC(=O)C(c1ccccc1)c1ccccc1)C(=O)N1CCCCC1 (stereo unspecified)	none (no result: KCNQ2 enhance)
CC(=O)n1cc(C(C[N+](=O)[O-])SCCN)c2ccccc21 (stereo unspecified)	KCNQ2 inh -7.3 | Kir21 conf inh 50% | HEK293 ctr 76%
COc1ccc(C(=O)NC(=S)N2CCC(C)CC2)cc1Br	KCNQ2 enhance 6.5 | Kir21 conf inh inactive | HEK293 ctr 247% | CHO-K1 ctr inactive | KCNQ1 pot spec inactive | KCNQ2 pot confirm inactive | Kir2-1 sel inactive | KCNQ2 W236L pot inactive
C/C=C/c1ccc(OCC(O)CN(C)Cc2ccc(SC)cc2)c(OC)c1 (stereo unspecified)	none (no result: KCNQ2 enhance) | Kir21 conf inh inactive | HEK293 ctr inactive
CC(C)CC(=O)Nc1nnc(SCC(=O)Nc2nccs2)s1	none
NC(=O)c1ccc(NC(=O)COC(=O)C2(c3ccccc3F)CCCC2)cc1	none
CC1CCN(C(=O)CSc2nc(C(C)C)nc3c2c(=O)n(C)c(=O)n3C)CC1	KCNQ2 enhance 27 | Kir21 conf inh inactive | HEK293 ctr inactive | CHO-K1 ctr 20.9 | KCNQ1 pot spec inactive | KCNQ2 pot confirm 123.8 | Kir2-1 sel inactive | KCNQ2 W236L pot inactive
CC(C)OC(=O)c1cc2c(ccn2C)n1CC(=O)N1CCC(Cc2ccccc2)CC1	KCNQ2 enhance 9.87 | Kir21 conf inh inactive | HEK293 ctr inactive | CHO-K1 ctr 39.5 | KCNQ1 pot spec 69.7 | KCNQ2 pot confirm 7.1 | Kir2-1 sel inactive | KCNQ2 W236L pot inactive
Cc1nn(CC(=O)NCCCN2CC(C)CC(C)C2)c(=O)c2cccn12 (stereo unspecified)	none (no result: KCNQ2 enhance)
CCS(=O)(=O)NCC(c1cccnc1)N1CCN(c2ccccc2F)CC1 (stereo unspecified)	none
COCCN(C(=O)Cc1cccs1)C(C(=O)NCc1ccc(OC)cc1)c1ccc(C)cc1 (stereo unspecified)	none
COc1cccc(CC(=O)Nc2ccc(S(=O)(=O)Nc3nc(C)cc(C)n3)cc2)c1	none
O=C1CCN(CCc2ccccc2)CCN1[C@H](CSc1ccccc1)c1ccccc1	none (no result: KCNQ2 enhance)
C#CC(CO)N(CCN(Cc1ccccc1)C(C#C)CO)Cc1ccccc1 (stereo unspecified)	none (no result: KCNQ2 enhance) | Kir21 conf inh 62% | HEK293 ctr inactive
Cc1ccc(C23CC4CC(CC(NC(=O)NCCN(C)C)(C4)C2)C3)cc1	none (no result: KCNQ2 enhance)
CCC1CCCCN1C(=S)NC(=O)c1cccc([N+](=O)[O-])c1 (stereo unspecified)	none | Kir21 conf inh inactive | HEK293 ctr 348%
CCOC(=O)/C(=N\Nc1ccccc1Cl)N(C)C1CCCCC1	none
O=C(NCCCN1CCOCC1)c1cc(-c2ccc3c(c2)OCO3)nc2ccccc12	none (no result: KCNQ2 enhance)
CCOC(=O)CSc1nc2c(c(-c3ccc(C)o3)c1C#N)CCCC2	KCNQ2 enhance 7.2 | Kir21 conf inh inactive | HEK293 ctr inactive | CHO-K1 ctr 113 | KCNQ1 pot spec inactive | KCNQ2 pot confirm 6.3 | Kir2-1 sel inactive | KCNQ2 W236L pot inactive
NC(=O)CSc1nc2ccccc2c(=O)n1Cc1ccco1	none (no result: KCNQ2 enhance)
O=C(NCc1ccco1)/C(=C/c1cccnc1)NC(=O)c1ccco1	none
CCOc1ccc(NC(=S)NC(=O)c2ccco2)cc1	KCNQ2 enhance 7.8 | Kir21 conf inh inactive | HEK293 ctr 163% | CHO-K1 ctr inactive | KCNQ1 pot spec 38 | KCNQ2 pot confirm 23 | Kir2-1 sel inactive | KCNQ2 W236L pot inactive
